In PubChem BioAssay (NCI) one finds growth data, which are given here for 40 compounds.

About 83,000 compounds went through this panel and 20% of them were active in at least one assay; those are over-represented in the sample as a whole.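 A percent growth of 40 corresponds to 60% growth inhibition; 0 means no net growth; -100 means all cells died. Active threshold: below 10.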 Unmarked numbers belong to inactive results. Calls of active or inactive are those of the source.

The assay concerns NCI-H322M lung. The experiment in a line: NCI-60 one-dose screen, 48 h (100 = growth as untreated, 0 = no growth, -100 = all killed). Particulars: 10 µM unless noted. The method, then: Growth inhibition of the NCI-H322M human Non-Small Cell Lung tumor cell line is measured as a screen for anti-cancer activity. Cells are grown in 96 well plates and exposed to the test compound for 48 hours. Compounds are tested at a single concentration, which is 10^-5 M for most compounds. The reported endpoint is percent growth (GI% or GIPRCNT), where numbers from 0 - 100% represent growth inhibition, and numbers from -100% - 0 represent cell death. For example, a value of 40 represents 60% growth inhibition. A value of 0 means no net growth occurred over the course of the experiment. A value of -40 indicates 40% of cells at the beginning of the experiment died by the end of the experiment. A value of -100 means all cells are dead at the end of the experiment.
NCI-60 Human Tumor Cell Lines Screen was performed using the standard one-dose NCI protocol, which is described in more detail at https://dtp.cancer.gov/discovery_development/nci-60/default.htm.
Compounds with GIPRCNT values below 10 were considered active. Activity score was based on GIPRCNT using the following formula: […]
Score is 0 for GIPRCNT values of 100 or above, 50 for GIPRCNT values of 0, and 100 for GIPRCNT values of -100.
For the compound `CCCCCCCCCCCCCCCCCC1=NC(C)(C)CN1CC(C)O` (stereo not given), the growth is 71.4%. With `CCOC(=O)c1c(C)nc2c(c1N)CC(=O)N2Cc1ccc(OC)cc1` the figure was 41%; with `CCN1C(=O)N(CC)C2C1NN=c1s/c(=C\c3ccc[nH]3)c(=O)n12` (stereo not given), 36.5%. With `CC1=C(C(=O)Nc2ccccc2)C(c2ccc3c(c2)OCO3)NC(=S)N1` (stereo not given) the figure was 107%.

As to `O=C(Cc1ccc(/C=C/C(=O)c2ncc[nH]2)cc1)Nc1cc(C(F)(F)F)cc(C(F)(F)F)c1`, the growth is 96.4%. Turning to `CCCCCCCCCCCCCOC(=O)c1c(C)[nH]c(/C=C2\N=C(c3ccc[nH]3)C=C2OC)c1C`, the growth is 32.7%. With `O=C(C1CCCCC1)[C@@H]1[C@]2(C(=O)NC3CCCCC32)[C@@H]2CCCN2[C@@]12C(=O)NC1CCC(Cl)CC12` (stereo not given in full) the figure was -95.1% [100 µM] (active). Consider `O=C(N/N=C\c1ccccc1S(=O)(=O)O)N/N=C/c1ccccc1S(=O)(=O)O`, for which the growth is 99.3%. Take `OCCNCCNC(Cc1ccc(Cl)cc1)c1ccccc1` (stereo not given): the growth is 93.1%. With `Cc1ccc2nc(-c3ccc(C(=O)NNC(=S)Nc4ccccc4)cc3)[nH]c2c1` the figure was 99.7%; with `C=C(C)[C@@H]1CC[C@]2(C(N)=O)CC[C@]3(C)[C@H](CC[C@@H]4[C@@]5(C)CC[C@H](OCCC#N)C(C)(C)[C@@H]5CC[C@]43C)[C@@H]12`, 73.3%. With `C#CCO[C@H]1CC(CC#C)(CC#C)C(=O)[C@@H]2[C@H]1[C@H]1C[C@@H]3[C@@]4(C)CCC[C@@](C)(C(=O)OC)[C@@H]4CC[C@@]23C=C1C(C)C` the figure was 104%; with `N#Cc1ccc(O)c(C2=NCC(Cc3ccccc3)O2)c1` (stereo not given), 59.9%. With `CNC1=C([N+](=O)[O-])C(c2ccc(OC)cc2)C(C#N)=C(c2cccs2)O1` (stereo not given) the figure was 103%; with `N=c1c(S(=O)(=O)c2ccccc2)cc2c(=O)n3ccccc3nc2n1CC1CCCO1` (stereo not given), 96.4%; with `O=C1c2ccccc2C(=O)c2c1cc1c(c2[N+](=O)[O-])OCO1`, 46.9%. Regarding `O=C(CCCCCCN1CC(=O)N2[C@H](c3ccc(Br)cc3)c3[nH]c4ccccc4c3C[C@@H]2C1=O)NO`, the growth is 50.3%. As for `COc1ccc(Oc2nc(Nc3ccc(N4CCOCC4)cc3)ncc2NC(=O)Nc2cc(OC)cc(OC)c2)cc1`, the figure is 23.3%; as for `Cc1ccc(S(=O)(=O)OCCCOS(=O)(=O)c2ccc(C)cc2)cc1`, 92.3%. With `COc1ccc2cc(-c3ccnc4c(N=Nc5ccc(Cl)cc5)c(N)nn34)ccc2c1` the figure was 102%.

Turning to `Cc1ccc(NC(=O)Cn2c(Br)nc3c2c(=O)n(C)c(=O)n3C)cc1`, the growth is 30.6%. As for `COc1ccc(-c2nn(-c3ccccc3)cc2/C=C/C(=O)NNC(=O)Nc2ccc(C)cc2)cc1`, the figure is 99.6%; as for `CN1CCN(C(=S)SCCCCOc2cc(=O)oc3ccccc23)CC1`, 102%; as for `Cc1c(Cl)cccc1C(=O)Nc1nc2c(s1)CN(C(=O)c1ccc(C(F)(F)F)cc1)CC2`, 45.2%. As for `CC1(C)N=C(N)N=C(N)N1c1ccc(CCCCc2ccccc2)c(Cl)c1`, the figure is 31.6%. Consider `O=C(O)[C@@H](Cc1ccc2ccccc2c1)NC(=O)n1c2ccccc2c2ccccc21`, for which the growth was 49%. As for `CNC1=CC(=O)c2c(C(=O)OC)c(C)[n+]([O-])c(C)c2C1=O`, the growth was 71.9%. Regarding `O=C1Nc2ccccc2C1(c1c[nH]c2ccccc12)c1c[nH]c2ccccc12`, the growth was -15.6% (active). As for `Clc1ccccc1-c1cnn2cc(-c3ccccc3)cnc12`, the figure is 87%. As for `Nc1nc2c(c3ncccc13)C(c1cccc(Cl)c1)Cc1ncccc1-2` (stereo not given), the figure is 49.7%; as for `CCc1n(Cc2ccc3ccccc3n2)cc[n+]1Cc1ccc2ccccc2n1`, 73.1%. As for `CS(=O)(=O)c1ccc(NC(=O)c2ccccc2)nc1`, the figure is 111%; as for `N#Cc1cccc(C2C3=C(COC3=O)N(CCO)c3cc4c(cc32)OCO4)c1` (stereo not given), 49.3%. On to `CN1C(=O)/C(=C/c2ccc(C(=O)Nc3ncc(Cc4cccc(Cl)c4)s3)cc2)SC1=S`, for which the growth was 76.2%. With `Cc1ccc(CNc2ccc3nc(CCC(C)C)[nH]c3c2)cc1` the figure was 100%; with `O=C(CCSc1nnc2n(Cc3ccccc3)c(=O)c3c4c(sc3n12)CCCC4)N1CCN(c2ccccc2)CC1`, 99.8%. With `C#CCOc1cccc(-c2ncnc3cc(NC(=O)C=C)ccc23)c1` the figure was 70.3%.

For the compound `CCS/C(Nc1ccccc1)=C(\C#N)C(=O)Nc1ccc(OC)cc1`, the growth is 51.6%.

Turning to `COc1ccc(/C=C/C(=O)c2cc3c(N)c(C(=O)Nc4cccc(Cl)c4C)sc3nc2C)cc1`, the growth is 33.1%. As for `CCO/C=N/C1=C(C#N)C(c2ccc(F)cc2)c2sc3c(F)cccc3c2O1` (stereo not given), the figure is 65.4%.
